Results as given in the supplement of paper PMC10981050.
Where a name gives a salt, the structure may show the parent alone.

What follows are compounds tested on MARIMO (assay: cell viability relative to vehicle control; higher = less cytotoxic). Settings: 10 µM; SRSF2 genotype: SRSF2 P95H/wt.
Method in brief: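 CRISPR-edited SRSF2 P95 mutant and isogenic wild-type clones of four leukaemia lines were screened against Selleck bioactive, kinase and epigenetic probe libraries, with identity-inconsistent compounds removed. Compounds were acoustically dispensed into 384-well plates at a single 10 µM dose, with 2000 cells in 50 µL medium per well. After 48 h, supernatant was removed and CellTiter-Glo luminescence was read. Viability was expressed as percent of the on-plate DMSO vehicle control, analysed in Genedata Screener.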
In the case of `O=c1cc(N2CCOCC2)oc2c(-c3ccccc3)cccc12`, the cell viability is reported as 66.6%. With `C[C@@H]1C(=O)O[C@H](C)[C@H]1C[C@@H](O)[C@](C)(O)[C@H]1CC[C@@]2(O)C3=CC(=O)[C@@H]4C[C@@H](O)[C@@H](O)C[C@]4(C)[C@H]3CC[C@]12C` [Cyasterone] the cell viability was 95.2%. With `CSCC[C@H](NC(=O)[C@H](CC(C)C)NC(=O)[C@H](Cc1c[nH]c2ccccc12)NC(=O)[C@H](CCC(N)=O)NC(=O)[C@@H](NC(=O)[C@H](Cc1ccccc1)NC(=O)[C@H](CC(=O)O)NC(=O)[C@H](CCC(N)=O)NC(=O)[C@H](C)NC(=O)[C@H](CCCNC(=N)N)NC(=O)[C@H](CCCNC(=N)N)NC(=O)[C@H](CO)NC(=O)[C@H](CC(=O)O)NC(=O)[C@H](CC(C)C)NC(=O)[C@H](Cc1ccc(O)cc1)NC(=O)[C@H](CCCCN)NC(=O)[C@H](CO)NC(=O)[C@H](Cc1ccc(O)cc1)NC(=O)[C@H](CC(=O)O)NC(=O)[C@H](CO)NC(=O)[C@@H](NC(=O)[C@H](Cc1ccccc1)NC(=O)[C@@H](NC(=O)CNC(=O)[C@H](CCC(N)=O)NC(=O)[C@H](CO)NC(=O)[C@@H](N)Cc1cnc[nH]1)[C@@H](C)O)[C@@H](C)O)C(C)C)C(=O)N[C@@H](CC(N)=O)C(=O)N[C@H](C(=O)O)[C@@H](C)O` [Glucagon HCl] the cell viability was 107%. For `CCc1ccc(Cc2ccc3c(c2)[C@]2(OC3)O[C@H](CO)[C@@H](O)[C@H](O)[C@H]2O)cc1` [Tofogliflozin(CSG 452)], the cell viability was 77.3%. With `CCCCC(C)(O)C/C=C/[C@H]1[C@H](O)CC(=O)[C@@H]1CCCCCCC(=O)OC` (mixture of isomers) [Misoprostol] the cell viability was 82.6%. In the case of `O=C(Nc1ccc(Br)cc1)c1ccc(Br)c(S(=O)(=O)NCc2ccccc2)c1`, the cell viability is reported as 88.5%. Compound `CC[C@H]1OC(=O)[C@H](C)[C@@H](O[C@H]2C[C@@](C)(OC)[C@@H](O)[C@H](C)O2)[C@H](C)[C@@H](O[C@@H]2O[C@H](C)C[C@H](N(C)C)[C@H]2O)[C@](C)(O)C[C@@H](C)/C(=N\OCOCCOC)[C@H](C)[C@@H](O)[C@]1(C)O` [Roxithromycin (Roxl-150)] has a cell viability of 103%. `C=C1CC[C@H](O)C/C1=C/C=C1\CCC[C@]2(C)[C@@H]([C@H](C)/C=C/[C@H](C)C(C)C)CC[C@@H]12` [Vitamin D2 (Ergocalciferol)] was tested, and the cell viability was 101%. Work on `O=C(c1ccc(C(=O)N2CCC(N3CCCC3)CC2)c(Nc2ccccc2)c1)N1CCC(N2CCCC2)CC1` yielded a cell viability of 81.1%. `OCc1ccc(-c2ccc(-c3ccc(CO)s3)o2)s1` showed a cell viability of 63.2%. `CCNC(=O)c1noc(-c2cc(C(C)C)c(O)cc2O)c1-c1ccc(CN2CCOCC2)cc1` [Luminespib (AUY-922, NVP-AUY922)] was tested, and the cell viability was 32.3%. In the case of `O=C(c1ccc(Cl)cc1)N(Cc1ccccc1)C1CCCCC1`, the cell viability is reported as 75.2%. `COc1ccc2c3c1O[C@H]1C[C@@H](O)C=C[C@@]31CCN(C)C2` [Galanthamine] showed a cell viability of 102%. With `CN1CCN(c2ccc3nc(-c4c(N)c5c(F)cccc5[nH]c4=O)[nH]c3c2)CC1` [Dovitinib (TKI-258, CHIR-258)] the cell viability was 22.1%. `COc1cc2nc(N3CCN(C(=O)C4CCCO4)CC3)nc(N)c2cc1OC` (stereo unspecified) [Terazosin HCl Dihydrate] showed a cell viability of 101%. In the case of `CC[C@H](Nc1ncnc2[nH]cnc12)c1oc2ccccc2c(=O)c1-c1cccc(F)c1` [Tenalisib (RP6530)], the cell viability is reported as 95.2%. `O=C(c1ccccc1)C(O)O` [Phenylglyoxal hydrate] was tested, and the cell viability was 86.3%. With `O=c1c(O)c(-c2ccc(O)c(O)c2)oc2cc(O)cc(O)c12` [Quercetin (Sophoretin)] the cell viability was 93.9%. In the case of `CO[C@H]1/C=C/O[C@@]2(C)Oc3c(C)c(O)c4c(O)c(c5c(nc6cc(C)ccn65)c4c3C2=O)NC(=O)/C(C)=C\C=C\[C@H](C)[C@H](O)[C@@H](C)[C@@H](O)[C@@H](C)[C@H](OC(C)=O)[C@@H]1C` [Rifaximin (Xifaxan)], the cell viability is reported as 103%. `CC[C@@]1(O)C(=O)OCc2c1cc1n(c2=O)Cc2cc3c(CN(C)C)c(O)ccc3nc2-1` [Topotecan] gave a cell viability of 4.92%. `C=C(C)[C@@H]1CC[C@]2(C(=O)O[C@@H]3O[C@H](CO[C@@H]4O[C@H](CO)[C@@H](O[C@@H]5O[C@@H](C)[C@H](O)[C@@H](O)[C@H]5O)[C@H](O)[C@H]4O)[C@@H](O)[C@H](O)[C@H]3O)CC[C@]3(C)[C@H](CC[C@@H]4[C@@]5(C)CC[C@H](O[C@@H]6OC[C@H](O)[C@H](O)[C@H]6O[C@@H]6O[C@@H](C)[C@H](O)[C@@H](O)[C@H]6O)[C@@](C)(CO)[C@@H]5CC[C@]43C)[C@@H]12` [Anemoside B4] gave a cell viability of 96.1%.
